# RE007 growth inh: less growth of the S. pombe RE007 Vpr strain; S. pombe RE007 Vpr strain, BacTiter-Glo ATP luminescence, 24 h; Potency, µM (doses to about 92.2 µM), without a hit: top-dose activity change, negative = less growth, hits mostly inhibitors; 360,000 compounds, 0.21% hits; AID 651644; active means well fitted falling curve with a large enough effect; inconclusive means small, poorly fitted or top-dose-only effect; inactive means no such curve, though single readings can be large or run the other way; further: potency means the concentration at half of the fitted maximal effect; on the % scale 0 is the no-effect control and ±100 the full control effect; nearly all actives have a fitted effect of over 50% in size
#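 Fission yeast strain RE007, carrying one chromosomally integrated HIV-1 vpr copy, was seeded at OD 0.01 in PMG+AL medium with 23 nL pinned compound. After 24 h at 30 °C and 99% humidity, viability was read by BacTiter-Glo luminescence.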
# FBPA Giardia inh: inhibitors of Giardia lamblia fructose-1,6-bisphosphate aldolase | A8B2U2 | purified Giardia FBPA | Potency, µM (series often up to 59.6 µM), inactives show top-dose activity, negative = inhibition, hits mostly inhibitors | 290,000 compounds, 0.71% hits | AID 2451; further: potency means the concentration at half of the fitted maximal effect; on the % scale 0 is the no-effect control and ±100 the full control effect; nearly all actives have a fitted effect of over 55% in size
#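 40 nM FBPA preincubated 10 min at RT with compound (up to 57.5 uM final), then substrate plus GAPDH/TPI/NAD/arsenate coupling and diaphorase/resazurin added. Fluorescence read after 20 min at RT, 525/598 nm.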
# Tb PYK inh: inhibitors of Trypanosoma brucei pyruvate kinase; TbPYK enzyme, Kinase-Glo Plus ATP luminescence, 45 min; Potency, µM (series often up to 76.8 µM), for inactives: at the highest dose activity, negative = inhibition, usual class: inhibitors; 410,000 compounds, 0.12% hits; further: potency means the concentration at half of the fitted maximal effect; on the % scale 0 is the no-effect control and ±100 the full control effect; nearly all actives have a fitted effect of over 50% in size
#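 Enzyme and substrate buffer are dispensed first and compound is pin-transferred. ADP at 130 uM final then starts the reaction, which runs 45 min at room temperature. Detection reagent is added for 10 min before luminescence is imaged.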
# Shiga inhibitor: Shiga toxin inhibition | Vero cells, Shiga toxin protein synthesis inhibition reporter | inhibition, % at 38.7 µM | 290,000 compounds, 9.2% hits; in the data active means inhibition mostly above about 28%, no sharp cut-off; inactive means mostly below about 43%; further: 0% is about no effect
# LmPK inhibitor: inhibitors of Leishmania mexicana pyruvate kinase; purified LmPK, Kinase-Glo ATP luminescence, 1 h; Potency, µM (top dose mostly 57.5 µM), inactives show top-dose activity change, negative = inhibition, most hits filed as inhibitors; 290,000 compounds, 0.37% hits; AID 1721; further: potency means the concentration at half of the fitted maximal effect; on the % scale 0 is the no-effect control and ±100 the full control effect
# Target sequence (Q27686 whole entry, looked up): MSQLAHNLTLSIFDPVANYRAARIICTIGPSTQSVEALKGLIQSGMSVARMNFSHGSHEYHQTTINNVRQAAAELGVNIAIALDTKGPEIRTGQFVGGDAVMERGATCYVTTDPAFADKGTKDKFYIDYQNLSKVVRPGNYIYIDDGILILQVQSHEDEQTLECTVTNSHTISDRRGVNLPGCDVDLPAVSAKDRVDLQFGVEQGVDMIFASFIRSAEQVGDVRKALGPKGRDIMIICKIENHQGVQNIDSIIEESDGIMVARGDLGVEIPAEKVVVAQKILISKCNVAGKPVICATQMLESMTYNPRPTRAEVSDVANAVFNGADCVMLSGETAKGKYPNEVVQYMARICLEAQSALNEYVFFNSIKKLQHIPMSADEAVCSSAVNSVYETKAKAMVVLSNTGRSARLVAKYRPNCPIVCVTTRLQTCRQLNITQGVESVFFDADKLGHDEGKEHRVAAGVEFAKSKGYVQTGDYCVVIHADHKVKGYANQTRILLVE
#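 ATP generated from ADP (0.1 mM) and PEP (0.5 mM) by 0.1 nM LmPK over 1 h at room temperature (pH 7.2 imidazole buffer) was detected by coupled luciferase luminescence. Values were normalized to uninhibited and no-enzyme wells.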
# CHX counter: affects cycloheximide protein synthesis inhibition readout, counter-screen; max response, %; 300,000 compounds, 12% hits; cell reporter, cycloheximide protein synthesis inhibition counterscreen; AID 2314; in the data active means max response mostly above about 13%, no sharp cut-off; inactive means mostly below about 14%; further: read at 38.3 µM for the half of the compounds with a filed dose; 0% is about no effect
# * = called active by the depositor; u = inconclusive; x = no result shown; + = active, no number; [ ] = remark or other dose. The entries come from a sample that favours hits as a whole. Unless noted, the call rests on the fitted dose curve; in most records, active means well fitted curve in the direction sought with a large enough effect; inconclusive means small, poorly fitted or top-dose-only effect, or another doubt; inactive means no such curve, though single readings can be large; an effect the other way counts as inactive or inconclusive.
SMILES,RE007 growth inh,FBPA Giardia inh,Tb PYK inh,Shiga inhibitor,LmPK inhibitor,CHX counter
CC(C)(C)n1nnnc1C(c1ccc(C(F)(F)F)cc1)N(Cc1ccc(F)cc1)Cc1ccco1 (centres undefined),-2.6%,-0.9%,-15.8%,+,1.0%,13.0*
C/C(CC(=O)Nc1ccc(N(C)C)cc1)=N\NC(=O)c1ccc(F)cc1,0.4%,-11.5%,-1.0%,36.0*,1.3%,31.0*
O=[N+]([O-])c1ccccc1/C=N/N1CCN(c2ccccn2)CC1,u,2.8%,-4.6%,46.9*,-8.8%,36.8*
C[C@@H]1C[C@H](OC(=O)[C@@H](O)c2ccccc2)CC(C)(C)N1C,x,2.1%[21.7 µM],-4.8%[33.2 µM],x,x,x
CCCn1c(C)cc(C(=O)COC(=O)c2ccc(Cl)c(S(=O)(=O)N3CCCC3)c2)c1C,-10.8%,-0.2%,-7.4%,142.2*,0.9%,31.5*
Cc1c(C)[n+](=O)c2c(n1[O-])C(Br)CCC2Br (centres undefined),0.5%,-20.0%,5.3%,14.3,-2.9%,-2.6
Cc1nc(-c2ccc(NC(=O)C3CCCCC3)cc2)cs1,-11.6%,-1.1%,4.2%,136.8*,-0.7%,42.9*
CON=C1C=C(C)C(=O)C(C)=C1C,20.7%,x,1.5%,x,x,x
Cc1ccccc1NC(=S)Nn1cnnc1,5.3%,x,-11.6%,-27.5,-4.6%,-4.0
N#CCC(=O)Nc1ccc(C(=O)OCC(=O)c2ccc3c(c2)OCCO3)cc1,-1.8%,-0.7%,-14.3%,67.8*,-7.8%,47.5*
Cc1cc(C)nc(NS(=O)(=O)c2ccc(NC(=O)COc3ccc(C(C)(C)C)cc3)cc2)n1,x,x,-2.8%,x,x,x
CCCCN(CC)CCCNC(=O)CS(=O)(=O)Cc1nc(-c2ccc(C)cc2)oc1C,x,x,6.3%,x,x,x
COc1ccc(OC)c(-c2noc(CSc3nnc(Cc4ccccc4)n3-c3cccc(C)c3)n2)c1,x,x,-7.5%,x,x,x
NC(=O)C1CCN(C(=O)c2ccc3nc(N4CCCCC4)sc3c2)CC1,1.2%,-0.3%,-2.3%,70.6*,-0.8%,35.4*
CN(Cc1ccccc1Cl)C(=O)C1CCC(=O)N(C2CCCCCC2)C1 (centres undefined),8.4%,3.1%,0.0%,17.5,-6.2%,14.3*
COC(=O)C(O)(c1ccc(NC(=O)c2ccccc2)cc1)C(F)(F)F (centres undefined),0.2%,-20.5%,-3.5%,103.1*,1.1%,51.1*
O=C(CC1CC2CCC1C2)Nc1nc(-c2ccccn2)cs1 (centres undefined),u,u,-12.2%,78.4*,6.7%,46.4*
Fc1cccc(Cl)c1CNc1ccc(N2CCCC2)cc1,7.8%,u,u,21.9,-14.9%,28.7*
Oc1ccc(Nc2nc(-c3ccc(Cl)cc3)nc3ccccc23)cc1,x,x,0.9%,1.7,x,-3.4
CCOc1ccc(-c2cc(C(=O)OC)[nH]n2)cc1,-14.8%,19.2%,-3.8%,89.1*,-5.9%,42.6*
CCOc1ccc(N(CC(=O)NC2CCCCC2C)S(=O)(=O)c2c(C)noc2C)cc1 (centres undefined),10.1%,x,2.3%,15.7,9.0%,13.9*
CCNS(=O)(=O)c1ccc(NC(=S)NCC2CCCO2)cc1 (centres undefined),14.8%,1.6%,-3.3%,-9.8,-1.3%,4.1
Cc1ccc(C)c(CN2C(=O)c3ccccc3S(=O)(=O)c3ccc(C(=O)N4CCc5ccccc54)cc32)c1,x,x,-12.0%,x,x,x
CN(C)c1ccc(/C=C(\C#N)c2ccccn2)cc1,u,-17.4%,u,-15.1,10µM*,-5.5
Nc1cccc2c1C(=O)N(CCOc1ccccc1F)C2=O,-12.9%,-2.3%,2.7%,45.6*,-5.4%,19.0*
SMILES,RE007 growth inh,FBPA Giardia inh,Tb PYK inh,Shiga inhibitor,LmPK inhibitor,CHX counter
CCOC(=O)c1noc2nc(C)n(Cc3cccc(C#N)c3)c(=O)c12,x,x,3.0%,x,x,x
COC(=O)c1ccccc1NC1=C/C(=N\S(=O)(=O)c2ccc(C(=O)O)cc2)c2ccccc2C1=O,u,1µM*,-4.7%,17.0,-4.5%,3.1
O=C(c1ccco1)N1CCN(c2ncnc3c(-c4ccc(Cl)cc4)nsc23)CC1,3.9%,2.8%,0.0%,101.0*,-7.8%,47.9*
O=C(Nc1ccc2c(c1)OCO2)Nc1ccc2c(c1)OCO2,2.7%,-7.5%,-6.5%,75.3*,-0.9%,29.4*
CC(=O)N1CCc2cc(S(=O)(=O)NC(CC(C)C)C(=O)Nc3ccc(C(C)C)cc3)ccc21 (centres undefined),x,x,-2.1%,x,x,x
O=C(Nc1ccc(Br)cc1)c1ccc2c(c1)OCO2,6.6%,6.3%,-2.5%,162.1*,-1.4%,38.4*
CCOc1ccc(N(CC(=O)Nc2ccc(C)c(Cl)c2)S(C)(=O)=O)cc1,1.6%,-3.6%,6.9%,19.4,4.6%,24.5*
Cc1cccc(NC(=O)NCc2ccc3c(c2)OCO3)c1,x,1.5%,x,79.5*,-1.8%,39.4*
CCOc1ccc(N(C)C(=O)C2CCN(S(=O)(=O)c3c(C)noc3/C=C/c3ccc(C)cc3)CC2)cc1,x,x,-11.1%,x,x,x
CCc1ccccc1NC(=O)N1CCOc2ccccc21,x,x,1.6%,x,x,x
COCCNC(=S)N1CCN(c2nc(-c3ccc(Cl)cc3)cs2)CC1,-9.5%,1.7%,-4.6%,13.3,5.6%,-2.0
O=C(CNC(=O)c1ccccc1Br)N/N=C/c1cccnc1,0.8%,12.2%,1.6%,22.2,-0.7%,-1.3
COc1ccc(-c2nc(CS(=O)CC(=O)NC3CCC(C)CC3)c(C)o2)cc1OC (centres undefined),-1.9%,x,-1.2%,60.5*,-4.0%,33.0*
CCc1ccc(-n2c(CCC(=O)O)ccc2-c2cccs2)cc1,x,x,-29.4%,x,x,x
CCCc1cnc(N2CCN(S(C)(=O)=O)CC2)nc1,3.2%,7.7%,-2.7%,40.6,-2.1%,23.2*
O=C(Nc1ccc2c(c1)OCO2)OCc1ccccc1,-5.1%,0.1%,-6.9%,81.3*,-9.4%,24.5*
O=C(CN1C(=O)COc2ccc(S(=O)(=O)N3CCOCC3)cc21)N1CCN(c2ccc(Cl)cc2)CC1,x,x,0.1%,x,x,x
Cc1cccc(NC(=O)c2c(C)nn(-c3ccccc3)c2Cl)c1,7.4%,-7.8%,-12.6%,113.3*,0.4%,46.8*
Cc1ccccc1CN1C(=O)c2ccccc2Sc2ccc(C(=O)NC(C)c3ccccc3)cc21 (centres undefined),x,x,0.7%,x,x,x
CC1(C)CC(=O)c2sc(NC(=O)CCS(=O)(=O)c3ccccc3)nc2C1,4.0%,9.0%,-3.3%,15.9,5.4%,30.2*
O=C(Nc1cccc(F)c1)Nc1cnccn1,-1.8%,x,-3.9%,11.0,-7.2%,7.9
CCOCCCn1c(-c2ccc(Cl)cc2)n[nH]c1=S,-14.7%,6.9%,8.91µM*,-18.0,u,-1.7

# Screening results deposited in PubChem BioAssay by National Center for Advancing Translational Sciences (NCATS).
